aSyn UTR act = Activators via SNCA 5'UTR binding, MLPCN | 300,000 compounds, 7.1% hits | activity score, % (tested at 7.5 µM), hits read low | alpha-synuclein 5'UTR reporter, activators screen; in the data active = activity score below about -60%
Starred values were filed as active, the others as inactive. Only a sample is shown.

SMILES	aSyn UTR act
O=C(N/N=C/c1cn(-c2cccs2)nc1-c1ccccc1)c1ccccc1Cl	-63*
COc1ccc(C(=O)NC(=S)NNC(=O)c2cnccn2)cc1OC	90
O=c1[nH]c(/C=C/c2ccccc2Cl)nc2ccccc12	-265*
O=C1OC(c2ccc(Br)cc2)=N/C1=C\N1CCCCC1	-95*
O=C1Nc2ccccc2S/C1=C/Nc1cccc(Cl)c1	-203*
c1ccc(CCNc2ncnc3ccccc23)cc1	-117*
Cc1[nH]c2ccccc2c1/C=N/NC(=O)c1cccc([N+](=O)[O-])c1	-65*
Cc1c(C(=O)C(=O)N2c3ccc(F)cc3CCC2C)c2ccccc2n1C (configuration not stated)	62
O=C1/C(=C\c2ccc3c(c2)OCO3)CCC/C1=C/c1ccc2c(c1)OCO2	-93*
Cc1cccc(-c2nnc(SCC(=O)N3CCCC3)o2)c1	-83*
COc1ccc2occ(C(=O)c3ccccc3)c2c1	-133*
Fc1ccc(OCc2nc(-c3cccs3)no2)cc1	-123*
CN(C)c1ccc(/C=N/n2ncc3ccccc32)cc1	-290*
CNS(=O)(=O)c1ccc(NC(=O)c2ccccn2)cc1	-73*
CN(C)c1ccc(/C=N\Nc2ccccn2)cc1	-232*
Cc1ccccc1-c1nnc(SCc2ccccc2F)o1	-149*
Cc1ccc(/C(=N/Nc2ncnc3ccccc23)C(=O)O)cc1	-69*
CC(=O)NC(c1ccc(C)cc1)c1cc(Cl)c2cccnc2c1O (configuration not stated)	60
O=C(Nc1ccc(Cl)cc1)c1ccc2c(c1)OCO2	-84*
COc1ccc(NC(=O)C2C3CC/C=C\CCC32)cc1 (configuration not stated)	-141*
COCCn1c(C)cc(C(=O)CSc2nc3ccccc3s2)c1C	53
C/C(=N/NC(=O)OC(C)(C)C)c1ccco1	-86*
O=C1/C(=C/Nc2ccc3c(c2)OCO3)CCc2ccccc21	96
Clc1ccc(/C=N/NC(=Nc2ccccc2)c2ccccn2)c(Cl)c1	-82*
O=C(Nc1ccc2c(c1)CCC2)Nc1ccc2c(c1)OCO2	-111*
SMILES	aSyn UTR act
O=C(CNC(=O)c1cccs1)c1ccc(Cl)cc1	-89*
CCCNC1=C(N(C(C)=O)c2cccc(F)c2)C(=O)c2ccccc2C1=O	92
O=C(Nc1ccc(Cl)cc1Cl)C1=Cc2ccccc2OC1	-192*
CSc1ccccc1NC(=O)c1ccc(CN2CCOCC2)cc1	-97*
COc1cccc(-c2cc(=O)c3cc(NC(=O)c4ccc(N(C)C)cc4)ccc3[nH]2)c1	115
CC(C)(C)NCC(=O)N/N=C/c1ccc(OCc2ccccc2)cc1	-72*
c1ccc(-c2cc3ccccc3[nH]2)cc1	-139*
C/C(=N/Nc1ccnc2cc(Cl)ccc12)c1ccc(O)cc1	-118*
CS(=O)(=O)c1nc(-c2ccccc2)cc(C(F)(F)F)n1	-111*
O=C(C1CCCN1S(=O)(=O)c1cccc2nsnc12)N1CCN(c2ccccc2)CC1 (configuration not stated)	-63*
O=C(Nc1nc2ccccc2[nH]1)c1ccc(Cl)c([N+](=O)[O-])c1	-109*
Brc1ccccc1C1CC(c2ccccc2)=Nc2ccccc2N1 (configuration not stated)	-203*
CCNc1oc(/C=C/c2ccc(OCC)cc2)nc1C#N	-188*
Cc1ccc(C)c(OCc2cc(C(=O)N3CC[C@H](O)C3)no2)c1	-127*
Cc1ccc(C(=O)Nc2nccs2)cc1	-124*
CC(C)(C)n1ncc2c(=O)n(CC(=O)NC3CCCCC3)cnc21	-108*
Cc1cc(NCc2ccccn2)n2ncc(-c3ccc(Cl)cc3)c2n1	-97*
COc1ccc(S(=O)(=O)/N=C2\C=C(Nc3ccc(O)cc3)C(=O)c3ccccc32)cc1	100
CC(C)CN1CCN(Cc2cnc(-c3ccc(Cl)cc3)nc2)CC1CCO (configuration not stated)	-78*
Cc1oncc1-c1csc(-c2ccccc2)n1	-82*
CCCCc1ccc(NC(=O)CC(C)C)cc1	-70*
CSc1ccccc1NC(=O)c1cc(C(C)C)on1	-143*
CSc1nsc(NC(=O)Cc2ccccc2)n1	-85*
CC1CCN(CCCNC(=O)c2ccc3c(=O)n(CCc4ccccc4)c(=O)[nH]c3c2)CC1	-74*
CCOC(=O)N1CCN(C(=O)CCNS(=O)(=O)c2ccc3c(c2)c(=O)n(C)c(=O)n3C)CC1	-153*
SMILES	aSyn UTR act
Cc1ccc(NC(=O)C(=O)NC(C)C2COc3ccccc3O2)cc1 (configuration not stated)	-71*
COc1ccc(-c2cnnc(N/N=C/c3ccc(O)cc3)n2)cc1	-77*
COc1ccc(NC(=O)c2cnc(SC)nc2)cc1	-124*
Cc1nn(-c2ccccc2)c(Cl)c1/C=N/Nc1nc2ccccc2n1C	-121*
CCOc1ccc(CN(C(=O)c2cc3ccccc3oc2=O)C2CCS(=O)(=O)C2)cc1 (configuration not stated)	-78*
O=C1c2ccccc2C(Nc2ccc3c(c2)OCCO3)N1c1ccc(Cl)cn1 (configuration not stated)	-76*
Cc1cccc(-c2cccc(NC(=O)C3CCCN(C(=O)c4csc(C)n4)C3)c2)c1 (configuration not stated)	-70*
